Reference: PubChem BioAssay (NCI)
This is part of a sample that, as a whole, favours compounds with a hit. Of some 79,000 tested, about 15% had one in any assay. A number with no mark means an inactive call. Active and inactive are the calls of the source. Rule as the data show it: active = growth inhibition above about 70%; inactive = the rest.

What was measured:
[1] = NCI Yeast Anticancer Drug Screen. Data for the rad52 strain (AID 147);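 also: 0% = growth of vehicle-treated control cultures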; settings: S. cerevisiae rad52 mutant growth inhibition, hits give high values
Procedure, shortened: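 Measured: yeast growth inhibition. System: strain with a defined DNA damage repair alteration. Reference: vehicle-treated control cultures.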

[2] = NCI Yeast Anticancer Drug Screen. Data for the rad50EPP+ strain (AID 151);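 also: 0% = growth of vehicle-treated control cultures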; settings: S. cerevisiae rad50 mutant strain, hits give high values
Procedure, shortened: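 One strain with a rad50 alteration (rad50EPP+) was compound-treated, its growth then compared to that of vehicle controls.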

[3] = NCI Yeast Anticancer Drug Screen. Data for the mgt1 strain (AID 153); settings: S. cerevisiae mgt1 mutant growth inhibition, hits give high values
Procedure, shortened: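 After exposure of the mgt1 yeast mutant to compound, growth was measured and reported as inhibition compared with vehicle controls.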

[4] = NCI Yeast Anticancer Drug Screen. Data for the rad50 strain (AID 155);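 also: 0% = growth of vehicle-only cultures of the same strain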; settings: S. cerevisiae rad50 strain growth inhibition, hits give high values
Procedure, shortened: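 Compounds were tested on a yeast strain with an engineered DNA damage repair alteration; the reported value is growth inhibition normalised to vehicle treatment.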

[5] = NCI Yeast Anticancer Drug Screen. Data for the mec2-1 strain (AID 157); settings: S. cerevisiae mec2-1 strain, hits give high values
Procedure, shortened: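 Test agents were screened against the mec2-1 yeast strain, with defined DNA repair or cell cycle alteration. Growth was scored as inhibition against vehicle-only controls.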

[6] = NCI Yeast Anticancer Drug Screen. Data for the rad14 strain (AID 159);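 also: 0% = growth of vehicle-treated control cultures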; settings: S. cerevisiae rad14 strain growth inhibition, hits give high values
Procedure, shortened: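 Compound-treated yeast with a defined DNA-repair lesion; growth inhibition normalised to vehicle-treated cultures.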

[7] = NCI Yeast Anticancer Drug Screen. Data for the sgs1 mgt1 strain (AID 161);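 also: 0% = growth of cultures given vehicle only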; settings: S. cerevisiae sgs1 mgt1 strain, hits give high values
Procedure, shortened: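 Mutant yeast exposed to compound; growth scored against vehicle-only wells.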

[8] = NCI Yeast Anticancer Drug Screen. Data for the CLN2oe strain (AID 163);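 also: 0% = growth of vehicle-only control cultures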; settings: S. cerevisiae CLN2oe strain, hits give high values
Procedure, shortened: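 Here, growth inhibition in a cell-cycle-altered yeast strain after compound exposure was quantified against vehicle control growth.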

[9] = NCI Yeast Anticancer Drug Screen. Data for the cln2 rad14 strain (AID 165);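 also: 0% = growth equal to vehicle treated cultures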; settings: S. cerevisiae cln2 rad14 strain, hits give high values
Procedure, shortened: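 Growth of compound-exposed yeast (cln2 rad14 genotype) measured and expressed as inhibition relative to vehicle.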

[10] = NCI Yeast Anticancer Drug Screen. Data for the bub3 strain (AID 167); settings: S. cerevisiae bub3 mutant strain, hits give high values
Procedure, shortened: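 Growth of a checkpoint-deficient yeast mutant is measured after compound exposure. Values represent inhibition relative to vehicle.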

[11] = NCI Yeast Anticancer Drug Screen. Data for the wt2 strain (AID 169);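 also: 0% = growth of vehicle-treated yeast cultures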; settings: S. cerevisiae wt2 strain growth inhibition, hits give high values
Procedure, shortened: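 Genetically defined yeast strains from a DNA-repair/cell-cycle panel were used. Compound-exposed yeast growth was measured, and the inhibition was calculated relative to vehicle treatment.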

[12] = NCI Yeast Anticancer Drug Screen. Data for the mlh1 strain (AID 171);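 also: 0% = growth of vehicle-treated control cultures of the same strain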; settings: S. cerevisiae mlh1 strain growth inhibition, hits give high values
Procedure, shortened: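 Here the genetically defined yeast mutant is grown with each compound, and the extent to which its growth falls below that of vehicle-exposed cells is reported.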

[13] = NCI Yeast Anticancer Drug Screen. Data for the sgs1 strain (AID 173);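 also: 0% = growth of vehicle-only control cultures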; settings: S. cerevisiae sgs1 mutant, hits give high values
Procedure, shortened: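 Relative growth inhibition, referenced to vehicle, was determined in a yeast strain with a defined alteration affecting DNA damage repair or cell cycle control after compound exposure.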

[14] = NCI Yeast Anticancer Drug Screen. Data for the rad18 strain (AID 177); settings: S. cerevisiae rad18 mutant growth inhibition, hits give high values
Procedure, shortened: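 Screen uses a yeast strain with a defined lesion in DNA damage repair; compound effect is read as loss of growth compared to untreated vehicle cultures.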

[15] = at 5.0 µM (retest, dose inferred, filed as 0.5)
[16] = at 50.0 µM (retest, dose inferred, filed as 5.0)

Cc1cc(=O)oc2c(C)c3occc(=O)c3cc12
growth inhibition ([1]; at 1.2 µM): 1%
growth inhibition ([1]; at 3.7 µM): 2%
growth inhibition ([1]; at 11.0 µM): 17%
growth inhibition ([1]; at 33.0 µM): 48%
growth inhibition ([1]; at 100.0 µM): 86% (active)
growth inhibition ([2]; at 1.2 µM): -1%
growth inhibition ([2]; at 3.7 µM): -1%
growth inhibition ([2]; at 11.0 µM): 4%
growth inhibition ([2]; at 33.0 µM): 29%
growth inhibition ([2]; at 100.0 µM): 67%
growth inhibition ([3]; at 1.2 µM): -5%
growth inhibition ([3]; at 3.7 µM): 3%
growth inhibition ([3]; at 11.0 µM): -11%
growth inhibition ([3]; at 33.0 µM): -10%
growth inhibition ([3]; at 100.0 µM): 44%
growth inhibition ([4]; at 1.2 µM): -1%
growth inhibition ([4]; at 3.7 µM): 2%
growth inhibition [4, 15]: 24%
growth inhibition ([4]; at 11.0 µM): 18%
growth inhibition ([4]; at 33.0 µM): 59%
growth inhibition [4, 16]: 67%
growth inhibition ([4]; at 50.0 µM): 94.3% (active)
growth inhibition ([4]; at 100.0 µM): 84% (active)
growth inhibition ([5]; at 1.2 µM): -2%
growth inhibition ([5]; at 3.7 µM): 0%
growth inhibition [5, 15]: -6%
growth inhibition ([5]; at 11.0 µM): 4%
growth inhibition ([5]; at 33.0 µM): 14%
growth inhibition [5, 16]: 21%
growth inhibition ([5]; at 50.0 µM): 67.2%
growth inhibition ([5]; at 100.0 µM): 40%
growth inhibition ([6]; at 1.2 µM): 2%
growth inhibition ([6]; at 3.7 µM): 2%
growth inhibition ([6]; at 11.0 µM): 1%
growth inhibition ([6]; at 33.0 µM): 9%
growth inhibition ([6]; at 100.0 µM): 28%
growth inhibition [7, 15]: -10%
growth inhibition [7, 16]: 8%
growth inhibition ([7]; at 50.0 µM): 74.4% (active)
growth inhibition ([8]; at 1.2 µM): -2%
growth inhibition ([8]; at 3.7 µM): -1%
growth inhibition ([8]; at 11.0 µM): 9%
growth inhibition ([8]; at 33.0 µM): 6%
growth inhibition ([8]; at 100.0 µM): 29%
growth inhibition [9, 15]: -17%
growth inhibition [9, 16]: 15%
growth inhibition ([9]; at 50.0 µM): 43.8%
growth inhibition ([10]; at 1.2 µM): -1%
growth inhibition ([10]; at 3.7 µM): -1%
growth inhibition [10, 15]: 12%
growth inhibition ([10]; at 11.0 µM): 3%
growth inhibition ([10]; at 33.0 µM): 5%
growth inhibition [10, 16]: 19%
growth inhibition ([10]; at 50.0 µM): 78% (active)
growth inhibition ([10]; at 100.0 µM): 15%
growth inhibition ([11]; at 1.2 µM): -1%
growth inhibition ([11]; at 3.7 µM): -2%
growth inhibition ([11]; at 11.0 µM): 1%
growth inhibition ([11]; at 33.0 µM): 10%
growth inhibition ([11]; at 100.0 µM): 32%
growth inhibition ([12]; at 1.2 µM): -1%
growth inhibition ([12]; at 3.7 µM): 4%
growth inhibition ([12]; at 11.0 µM): 2%
growth inhibition ([12]; at 33.0 µM): 11%
growth inhibition ([12]; at 100.0 µM): 48%
growth inhibition ([13]; at 1.2 µM): 0%
growth inhibition ([13]; at 3.7 µM): -2%
growth inhibition ([13]; at 11.0 µM): 0%
growth inhibition ([13]; at 33.0 µM): 6%
growth inhibition ([13]; at 100.0 µM): 34%
growth inhibition ([14]; at 1.2 µM): -1%
growth inhibition ([14]; at 3.7 µM): -4%
growth inhibition ([14]; at 11.0 µM): -2%
growth inhibition ([14]; at 33.0 µM): 7%
growth inhibition ([14]; at 100.0 µM): 40%
